FEN1 inhibitor – qHTS Assay for the Inhibitors of Human Flap endonuclease 1 (FEN1); AID 588795, 2011; actives 0.35% (n = 390,000); Potency, µM (series often up to 114 µM), for inactives: at the top dose activity change, negative = inhibition, most hits filed as inhibitors; Recombinant FEN1 flap cleavage, fluorescence, 15 min; note: % is set by controls: 0 for no effect and ±100 for the full control effect; nearly all actives have a fitted effect of over 65% in size
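In this screen, 50 nM flap DNA substrate was added to 10 nM FEN1 pretreated with compound for 15 min at room temperature; cleavage was followed with reads at 0 and 15 min, and Hill fitting gave concentration–response parameters.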
Pol iota inh – qHTS for Inhibitors of Polymerase Iota. Potency, µM (top dose mostly 115 µM), for the others: at the top dose activity, negative = inhibition, hits mostly inhibitors. Pol iota fluorescent replication assay, 10 min. actives 1% (n = 390,000). AID 588590, 2011. DNA polymerase iota (Homo sapiens), Q9UNA4
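Pol iota at 10 nM preincubated 15 min with compounds at room temperature; reaction started with fluorescent substrate, 50 nM final. Fluorescence read kinetically at 0 and 10 min; buffer-only wells as negative control.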
WRN inhibitor – qHTS for Inhibitors of WRN Helicase | Potency, µM (doses to about 114 µM), for the others: top-dose activity change, negative = inhibition, actives largely listed as inhibitors | WRN helicase unwinding, fluorescent forked duplex, kinetic | Bifunctional 3'-5' exonuclease/ATP-dependent helicase WRN (Homo sapiens), Q14191 | AID 651768, 2012 | actives 0.46% (n = 360,000); note: % is set by controls: 0 for no effect and ±100 for the full control effect; nearly all actives have a fitted effect of over 55% in size
Target sequence (Q14191 whole entry, looked up): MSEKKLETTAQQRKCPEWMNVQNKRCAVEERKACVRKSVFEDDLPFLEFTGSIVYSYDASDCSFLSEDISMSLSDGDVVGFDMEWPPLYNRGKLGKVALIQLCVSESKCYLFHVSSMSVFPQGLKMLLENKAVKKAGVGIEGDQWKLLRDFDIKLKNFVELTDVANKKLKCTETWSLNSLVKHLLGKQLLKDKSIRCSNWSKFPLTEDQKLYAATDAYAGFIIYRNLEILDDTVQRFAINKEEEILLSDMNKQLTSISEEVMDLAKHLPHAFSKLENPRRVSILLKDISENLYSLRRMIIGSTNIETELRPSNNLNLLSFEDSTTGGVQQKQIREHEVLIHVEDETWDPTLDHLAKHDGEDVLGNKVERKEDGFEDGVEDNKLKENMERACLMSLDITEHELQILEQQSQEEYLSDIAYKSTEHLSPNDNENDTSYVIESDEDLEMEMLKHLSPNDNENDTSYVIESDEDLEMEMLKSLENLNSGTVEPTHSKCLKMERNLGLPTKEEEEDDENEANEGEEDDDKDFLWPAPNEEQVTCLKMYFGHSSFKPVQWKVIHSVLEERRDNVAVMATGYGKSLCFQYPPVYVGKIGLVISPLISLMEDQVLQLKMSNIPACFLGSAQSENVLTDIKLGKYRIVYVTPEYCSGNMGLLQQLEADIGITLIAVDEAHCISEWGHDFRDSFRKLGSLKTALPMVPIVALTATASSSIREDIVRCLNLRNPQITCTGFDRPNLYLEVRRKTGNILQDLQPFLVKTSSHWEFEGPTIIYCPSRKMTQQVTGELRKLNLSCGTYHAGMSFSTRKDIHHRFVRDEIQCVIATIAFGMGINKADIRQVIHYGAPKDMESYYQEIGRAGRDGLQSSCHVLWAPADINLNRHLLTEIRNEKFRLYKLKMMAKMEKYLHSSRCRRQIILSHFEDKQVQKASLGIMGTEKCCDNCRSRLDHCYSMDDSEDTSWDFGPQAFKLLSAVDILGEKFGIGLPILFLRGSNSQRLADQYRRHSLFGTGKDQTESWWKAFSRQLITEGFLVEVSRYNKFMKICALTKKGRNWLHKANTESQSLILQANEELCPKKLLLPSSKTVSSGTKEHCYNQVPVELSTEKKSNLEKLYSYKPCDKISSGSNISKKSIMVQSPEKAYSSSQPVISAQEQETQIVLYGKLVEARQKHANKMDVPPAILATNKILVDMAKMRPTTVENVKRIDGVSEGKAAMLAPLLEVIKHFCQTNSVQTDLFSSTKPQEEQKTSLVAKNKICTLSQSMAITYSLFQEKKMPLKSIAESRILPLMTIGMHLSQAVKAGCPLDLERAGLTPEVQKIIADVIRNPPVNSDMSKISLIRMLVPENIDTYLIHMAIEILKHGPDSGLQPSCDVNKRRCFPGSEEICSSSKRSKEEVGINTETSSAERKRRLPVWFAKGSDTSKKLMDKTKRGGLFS
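Screening of the MLSMR collection measured strand separation of a quenched forked DNA duplex (100 nM) by 20 nM WRN with 2 mM ATP, all final. Compounds were preincubated with enzyme 15 min at room temperature.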
POLK inh – qHTS for Inhibitors of Polymerase Kappa; actives 0.53% (n = 400,000); purified Pol kappa, fluorescent DNA synthesis assay, 10 min; AID 588579, 2011; Potency, µM (top dose mostly 107 µM), inactives show top-dose activity, negative = inhibition, actives largely listed as inhibitors; note: % is set by controls: 0 for no effect and ±100 for the full control effect
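10 nM Pol kappa was preincubated with compounds for 15 min at room temperature. Reaction started with 50 nM (final) substrate. Fluorescence read kinetically at 0 and 10 min.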
Pol eta inh – qHTS for Inhibitors of Polymerase Eta. recombinant Pol eta, fluorescent DNA replication assay. DNA polymerase eta (Homo sapiens), Q9Y253. AID 588591, 2011. Potency, µM (titrated, usually from 114 µM), without a hit: top-dose activity change, negative = inhibition, hits mostly inhibitors. actives 1.2% (n = 390,000); note: % is set by controls: 0 for no effect and ±100 for the full control effect
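Pol eta (10 nM) was preincubated with compounds for 15 min at room temperature, after which fluorescent replication substrate (50 nM final) was added to start the reaction. Fluorescence was read kinetically at 0 and 10 min.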
Pol beta inh – qHTS Assay for Inhibitors of DNA Polymerase Beta. Potency, µM (series often up to 114 µM), inactives show at the top dose activity change, negative = inhibition, actives largely listed as inhibitors. Pol beta primer extension/strand displacement, fluorescence kinetic. actives 1.3% (n = 340,000). AID 485314, 2010; note: % is set by controls: 0 for no effect and ±100 for the full control effect
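Human Pol beta at 10 nM; strand-displacement substrate 50 nM final. Compound exposure 15 min at room temperature before start, reaction 10 min at room temperature.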
* marks the source's active call; other numbers are inactive results; [ ] = another dose, or the depositor's remark. Hits are enriched below; roughly 2.4% of the tested compounds scored in any of these assays. Calls come from the whole dose curve; as a rule, active = well fitted curve in the direction sought with a large enough effect; inconclusive = small, poorly fitted or top-dose-only effect, or another doubt; inactive = no such curve, though single readings can be large; an effect the other way counts as inactive or inconclusive. Potency is the fitted concentration of half-maximal effect.

What do the screens show for `Cc1ccc(C)c(SCC(=O)NCc2ccco2)c1`?
FEN1 inhibitor: -3%; Pol iota inh: -1%; WRN inhibitor: 1%; POLK inh: -6%; Pol eta inh: -14%; Pol beta inh: inconclusive

How did NC(=O)c1cc[n+](CC2=C(C(=O)O)N3C(=O)[C@@H](NC(=O)C(c4ccccc4)S(=O)(=O)[O-])[C@H]3SC2)cc1 (stereo not given in full) do in these assays?
FEN1 inhibitor: 2.2µM*; Pol iota inh: 0.79µM*; POLK inh: 1µM*; Pol eta inh: -100%; Pol beta inh: -21%

How did CCCCCCCCCCCCCCCC(=O)OC[C@H](O)[C@H]1OC[C@@H](O)[C@@H]1O do in these assays?
POLK inh: -10%[19.4 µM]

How did O=c1c2ccccc2nc(/C=C/c2ccc([N+](=O)[O-])o2)n1CCCO do in these assays?
FEN1 inhibitor: 4%; Pol iota inh: -28%; WRN inhibitor: -7%; POLK inh: 1%; Pol eta inh: 16µM*; Pol beta inh: inconclusive

What do the screens show for `O=C(Nc1ccccc1)Nc1ccc(NC(=O)c2ccccc2O)cc1`?
FEN1 inhibitor: -19%; Pol iota inh: -27%; WRN inhibitor: -1%[57.1 µM]; POLK inh: -10%; Pol eta inh: 3%; Pol beta inh: 32µM*

How did Cc1[nH]c(=O)c(C#N)c2c1CCCC2 do in these assays?
FEN1 inhibitor: -15%; Pol iota inh: 11%; WRN inhibitor: 6%; POLK inh: -3%; Pol eta inh: 0%; Pol beta inh: -18%

How did CN1CCN(CCCNC(=O)c2cc3c(-c4ccc(Cl)cc4)nn(C)c3s2)CC1 do in these assays?
FEN1 inhibitor: inconclusive; Pol iota inh: -10%; WRN inhibitor: 25%; POLK inh: -5%; Pol eta inh: 4%; Pol beta inh: inconclusive

Results for COC(=O)c1ccc(NC(=O)CCc2c(C)nn(-c3ccc(N4CCCCC4)nn3)c2C)cc1 ?
FEN1 inhibitor: 11%; Pol iota inh: -7%; POLK inh: 18%; Pol eta inh: -15%; Pol beta inh: -17%

Results for O=C(O)c1c2c(nc3ccc(S(=O)(=O)N4CCC(C(=O)N5CCCCC5)CC4)cc13)CCCC2 ?
FEN1 inhibitor: -5%; Pol iota inh: inconclusive; WRN inhibitor: -12%[57.1 µM]; POLK inh: inconclusive; Pol eta inh: 32µM*; Pol beta inh: -2%

How did O=C(/C=C/c1ccccc1)/C=C/c1ccccc1 do in these assays?
FEN1 inhibitor: inconclusive; Pol iota inh: inconclusive; WRN inhibitor: inconclusive; POLK inh: -11%; Pol eta inh: 18µM*; Pol beta inh: 24%

Results for COC(=O)c1ccc(COc2ccccc2/C=C(\C#N)C(=O)NC(C)C)cc1 ?
FEN1 inhibitor: -6%; Pol iota inh: 165%; WRN inhibitor: 2%; POLK inh: -12%; Pol eta inh: -3%; Pol beta inh: 1%

How did CCOc1cc(CNc2cccc3ccccc23)cc(Br)c1OCC(=O)NC(C)(C)C do in these assays?
FEN1 inhibitor: -1%; Pol iota inh: 46%; WRN inhibitor: -9%; POLK inh: -8%; Pol eta inh: -18%; Pol beta inh: 79µM*

What do the screens show for `O=c1c(-c2ccccc2)nc2cnc(N3CCOCC3)nc2n1Cc1ccc(F)cc1`?
POLK inh: -4%[60.1 µM]

What do the screens show for `Cc1ccccc1-c1cncnc1NCc1cccnc1`?
POLK inh: 5%[60.1 µM]

What do the screens show for `CC1=NN(C(N)=S)C(=O)C1N=Nc1ccccc1` (stereo not given)?
FEN1 inhibitor: 1%; Pol iota inh: -14%; WRN inhibitor: 5%; POLK inh: 8%; Pol eta inh: -5%; Pol beta inh: -4%

What do the screens show for `Cc1nc(NC(=O)c2ccc(Br)o2)ccc1Br`?
FEN1 inhibitor: -17%; Pol iota inh: 8%; WRN inhibitor: 5%; POLK inh: 3%; Pol eta inh: 5%; Pol beta inh: 0%

How did CC1(C)S[C@@H]2[C@H](NC(=O)COc3ccccc3)C(=O)N2[C@@H]1C(=O)OCc1cccc2cccnc12 do in these assays?
FEN1 inhibitor: -20%; Pol iota inh: 12%; POLK inh: 0%

What do the screens show for `Nc1c(O)cccc1C(=O)O`?
FEN1 inhibitor: -22%; Pol iota inh: 40µM*; WRN inhibitor: -5%[11.6 µM]; POLK inh: inconclusive; Pol eta inh: -2%

What do the screens show for `O=C(O)CCN1CC2([N+](=O)[O-])CC=C(OCCO)C([N+](=O)[O-])(C1)C2` (stereo not given)?
FEN1 inhibitor: 2%; Pol iota inh: inconclusive; WRN inhibitor: 5%; POLK inh: -4%; Pol eta inh: -6%; Pol beta inh: 0%

What do the screens show for `CC12CN3CC(C)(CN(C1)C3c1ccc3ccccc3c1O)C2=O` (stereo not given)?
FEN1 inhibitor: 0%; Pol iota inh: 79µM*; WRN inhibitor: 0%; POLK inh: -6%; Pol eta inh: -9%; Pol beta inh: 12%

Results for COCCn1c(=O)c(-c2ccc(Cl)cc2)nc2cnc(N(C)C)nc21 ?
POLK inh: -5%[60.1 µM]

How did COCCNC(=O)C(c1ccc(C)o1)N(CC1CCCO1)C(=O)Cn1nnc2ccccc21 (stereo not given) do in these assays?
FEN1 inhibitor: -2%; Pol iota inh: 8%; WRN inhibitor: 5%; POLK inh: -1%; Pol eta inh: -5%; Pol beta inh: -2%

How did CC(C)CNC(=O)C1Nc2ccccc2C2C=CCC12 (stereo not given) do in these assays?
FEN1 inhibitor: -20%; Pol iota inh: inconclusive; WRN inhibitor: 5%; POLK inh: -15%; Pol eta inh: -15%

What do the screens show for `COc1ccc(N(CC(=O)Nc2ccc(C)cc2)S(=O)(=O)c2c(C)noc2C)cc1`?
FEN1 inhibitor: 0%; Pol iota inh: 8%; WRN inhibitor: 3%; POLK inh: 2%; Pol eta inh: -19%; Pol beta inh: 12%

What do the screens show for `CC(C)c1ccc(/C=C2\SC(=S)N(CCC(=O)NCCCn3ccnc3)C2=O)cc1`?
FEN1 inhibitor: -3%; Pol iota inh: -28%; WRN inhibitor: -11%; POLK inh: inconclusive; Pol eta inh: -17%; Pol beta inh: 40µM*
